The list is not random: actives were taken first. Their share in the collection is about 11%.
JMJD2A Tudor inh: qHTS Assay for Inhibitors of JMJD2A-Tudor Domain; Lysine-specific demethylase 4A (Homo sapiens), O75164; Potency, µM (doses to about 114 µM), usual class: inhibitors; 390,000 compounds, 4.4% hits; AlphaScreen JMJD2A-Tudor / H3K4me3 peptide binding; note: nearly all actives have a fitted effect of over 50% in size
HP1b binding inh: HTS for Inhibitors of HP1-beta Chromodomain Interactions with Methylated Histone Tails | Chromobox protein homolog 1 (Homo sapiens), P83916 | AlphaScreen HP1-beta / biotin-H3K9me3 peptide binding | Potency, µM (highest dose often 114 µM), hits mostly inhibitors | 390,000 compounds, 0.56% hits; note: nearly all actives have a fitted effect of over 70% in size
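HP1-beta protein (50 nM final) preincubated 30 min at room temperature with biotinylated H3(1-18)K9me3 peptide (50 nM) in PBS pH 7.4, 0.01% Tween-20, then compound added for 30 min. AlphaScreen streptavidin donor/nickel chelate acceptor beads (10 ug/mL final), 30 min dark, luminescence read.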
G9a inh: qHTS Assay for Inhibitors of Histone Lysine Methyltransferase G9a | Histone-lysine N-methyltransferase EHMT2 (Homo sapiens), Q96KQ7 | G9a H3K9 monomethylation, AlphaScreen, 2 h | Potency, µM (top dose mostly 102 µM), actives largely listed as inhibitors | 350,000 compounds, 8.8% hits | AID 504332, 2011; note: nearly all actives have a fitted effect of over 75% in size
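Compounds were preincubated with 20 nM G9a for 15 min, after which biotinylated H3K9 peptide (500 nM) and SAM (20 uM) started a 2 h room-temperature reaction. Monomethylated product was quantified by antibody-based AlphaScreen chemiluminescence.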
L3MBTL1 block: qHTS Assay for the Inhibitors of L3MBTL1 | Lethal(3)malignant brain tumor-like protein 1 (Homo sapiens), Q9Y468 | AlphaScreen L3MBTL1–H3K9me1 peptide binding | Potency, µM (doses to about 57.1 µM), usual class: inhibitors | 230,000 compounds, 0.66% hits; note: nearly all actives have a fitted effect of over 60% in size
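Displacement of a biotinylated histone H3(1-15) peptide monomethylated at Lys9 (75 nM) from L3MBTL1 (50 nM) was measured by AlphaScreen after a 30 min room-temperature compound incubation; cefsulodin titration served as intraplate control.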
BAZ2B inh: qHTS Assay for Inhibitors of BAZ2B; AID 504333, 2011; AlphaScreen BAZ2B-H3K14Ac peptide displacement; 360,000 compounds, 4.4% hits; Potency, µM (top dose mostly 114 µM), most hits filed as inhibitors; Bromodomain adjacent to zinc finger domain protein 2B (Homo sapiens), Q9UIF8; note: nearly all actives have a fitted effect of over 60% in size
Target sequence (Q9UIF8 whole entry, looked up, the tested form may be a part): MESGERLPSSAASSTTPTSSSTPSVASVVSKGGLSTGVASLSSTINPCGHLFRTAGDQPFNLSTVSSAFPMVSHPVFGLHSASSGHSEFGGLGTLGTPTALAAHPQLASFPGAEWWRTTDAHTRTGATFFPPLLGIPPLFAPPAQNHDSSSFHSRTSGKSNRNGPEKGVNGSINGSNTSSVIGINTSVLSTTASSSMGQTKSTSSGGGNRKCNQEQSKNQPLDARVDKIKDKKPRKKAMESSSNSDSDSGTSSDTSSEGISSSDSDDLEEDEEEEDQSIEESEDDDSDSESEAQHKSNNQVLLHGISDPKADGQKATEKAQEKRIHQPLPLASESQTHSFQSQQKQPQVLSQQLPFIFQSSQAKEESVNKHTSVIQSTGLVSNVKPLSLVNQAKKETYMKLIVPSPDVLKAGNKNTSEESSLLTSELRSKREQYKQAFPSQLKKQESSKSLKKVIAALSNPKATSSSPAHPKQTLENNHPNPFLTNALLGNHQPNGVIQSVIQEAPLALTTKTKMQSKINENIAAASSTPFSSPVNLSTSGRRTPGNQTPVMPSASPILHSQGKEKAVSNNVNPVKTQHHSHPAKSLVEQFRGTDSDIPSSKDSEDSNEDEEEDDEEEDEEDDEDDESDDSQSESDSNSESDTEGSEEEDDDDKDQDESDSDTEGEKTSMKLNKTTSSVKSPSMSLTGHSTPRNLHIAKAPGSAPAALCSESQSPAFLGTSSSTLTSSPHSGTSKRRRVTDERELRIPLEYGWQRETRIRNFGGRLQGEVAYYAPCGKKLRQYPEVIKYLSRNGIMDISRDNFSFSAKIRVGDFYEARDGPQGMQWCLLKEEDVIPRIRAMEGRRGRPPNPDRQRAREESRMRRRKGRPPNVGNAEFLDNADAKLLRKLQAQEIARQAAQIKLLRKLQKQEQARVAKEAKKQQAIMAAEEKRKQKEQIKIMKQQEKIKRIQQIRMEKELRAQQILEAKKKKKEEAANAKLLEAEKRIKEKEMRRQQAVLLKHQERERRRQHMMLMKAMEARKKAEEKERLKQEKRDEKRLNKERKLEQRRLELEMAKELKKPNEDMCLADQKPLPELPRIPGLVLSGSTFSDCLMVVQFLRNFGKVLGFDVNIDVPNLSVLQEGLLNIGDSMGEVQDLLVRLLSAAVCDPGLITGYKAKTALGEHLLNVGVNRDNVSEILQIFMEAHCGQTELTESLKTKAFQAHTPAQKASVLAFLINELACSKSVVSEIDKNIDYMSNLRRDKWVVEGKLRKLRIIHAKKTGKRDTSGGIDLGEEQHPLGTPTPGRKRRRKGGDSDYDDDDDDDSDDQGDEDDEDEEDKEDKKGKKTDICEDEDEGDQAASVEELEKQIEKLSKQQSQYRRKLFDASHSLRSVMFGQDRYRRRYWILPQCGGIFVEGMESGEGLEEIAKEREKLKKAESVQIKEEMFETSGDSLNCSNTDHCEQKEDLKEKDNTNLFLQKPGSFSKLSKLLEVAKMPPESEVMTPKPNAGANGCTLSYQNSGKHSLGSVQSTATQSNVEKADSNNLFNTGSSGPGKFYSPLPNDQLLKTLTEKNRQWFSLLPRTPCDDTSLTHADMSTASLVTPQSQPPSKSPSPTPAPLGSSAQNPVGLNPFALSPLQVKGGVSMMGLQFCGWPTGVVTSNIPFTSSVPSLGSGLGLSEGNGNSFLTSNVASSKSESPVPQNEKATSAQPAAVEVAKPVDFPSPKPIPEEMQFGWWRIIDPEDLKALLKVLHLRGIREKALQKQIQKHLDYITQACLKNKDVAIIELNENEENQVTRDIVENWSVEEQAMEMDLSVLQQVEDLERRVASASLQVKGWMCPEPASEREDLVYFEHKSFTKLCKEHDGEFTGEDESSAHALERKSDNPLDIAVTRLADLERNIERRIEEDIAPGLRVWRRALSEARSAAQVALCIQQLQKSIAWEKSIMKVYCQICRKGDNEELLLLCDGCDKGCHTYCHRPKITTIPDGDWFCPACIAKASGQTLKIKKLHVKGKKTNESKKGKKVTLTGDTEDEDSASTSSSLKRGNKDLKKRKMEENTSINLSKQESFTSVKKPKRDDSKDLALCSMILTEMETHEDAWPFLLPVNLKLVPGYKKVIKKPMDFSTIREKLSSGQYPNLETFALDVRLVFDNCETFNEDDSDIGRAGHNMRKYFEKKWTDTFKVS
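Compounds, titrated to a top concentration of 110 uM, were incubated 30 min at room temperature with preformed BAZ2B/acetyl-K14 H3 peptide complex (50 nM each). Proximity signal was measured by AlphaScreen after 20 min with beads.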
Hits are given with their value; – = inactive; ? = inconclusive; · = no result given; [ ] = remark or other dose. Calls come from the whole dose curve; as a rule, active = well fitted inhibition curve with a large enough effect; inconclusive = small, poorly fitted or top-dose-only effect; inactive = no such curve, though single readings can be large or run the other way.

SMILES	JMJD2A Tudor inh	HP1b binding inh	G9a inh	L3MBTL1 block	BAZ2B inh
O=c1nc(N2CCCCC2)nc(Nc2ccccc2)[nH]1	–	–	?	·	–
CCOc1ccccc1NC(=O)C(CC(C)C)NS(=O)(=O)c1ccc2c(c1)CCN2C(C)=O (stereo unspecified)	–	–	–	·	·
O=c1[nH]cc(-c2ccc(Br)cc2)n1Cc1ccccc1	–	–	11µM	·	?
CSc1ccc(C2Nc3cccc4cccc(c34)N2)cc1	18µM	18µM	–[0.501 µM]	–[2.29 µM]	50µM
COc1ccc(OC)c(-c2nnc3n(Cc4ccc(C)cc4)c(=O)c4ccccc4n23)c1	–	–	–	·	–
CCN(CC)CCN1C(=O)c2oc3ccccc3c(=O)c2C1c1ccccc1 (stereo unspecified)	–	–	–[0.501 µM]	–	–
COc1cccc(CNS(=O)(=O)c2ccc(N3CCCCS3(=O)=O)cc2)c1	–	–	–[12.7 µM]	·	–
Clc1ccccc1N1CCN(Cc2ccco2)CC1	–	–	·	–	–
Cc1ccc(S(=O)(=O)NC(C)c2ccccc2)cc1[N+](=O)[O-] (stereo unspecified)	–	–	–	–	–
O=C(CSc1nnc(Cc2cccs2)n1-c1ccc(Cl)cc1)NCc1ccc2c(c1)OCO2	–	–	50µM	–	–
COc1cccc2c1Oc1ncccc1N(C(=O)CCC(=O)NCCC(C)C)C2	–	–	–	·	–
O=[N+]([O-])c1ccc(CC(Cl)c2ccccn2)cc1 (stereo unspecified)	–	–	·	·	·
COc1ccc2nc3cccc(OC)c3nc2c1	–	–	22.4µM	·	?
Cc1ccc(S(=O)(=O)c2c(O)cc(C)c(NS(=O)(=O)c3ccc(Cl)cc3)c2C)cc1	–	–	–	·	?
COc1ccc(N2CC(C(=O)N/N=C/c3cc([N+](=O)[O-])ccc3O)CC2=O)cc1 (stereo unspecified)	79µM	–	–	·	35µM
Cc1cc(O)c2c(c1O)C(=O)[C@]13C(=C2O)C(=O)[C@@H]2[C@@H](O)[C@H]1[C@@H]1[C@H](O)[C@H]3C(=O)C3=C(O)c4c(O)cc(C)c(O)c4C(=O)[C@]312	7.9µM	?	·	4.5µM	·
COc1ccc(C[C@@](C)(N)C(=O)O)cc1OC	·	·	–[21.5 µM]	·	·
CC1(C2(O)CC(c3ccccc3)ON2)CCCCC1 (stereo unspecified)	·	·	39.8µM	·	–
CC[C@]1(c2ccccc2)C(=O)N(C(=O)OC)N1C(=O)OC	–	–	·	–	–
CCOc1ccc(/C=N/NC(=O)C2(O)c3ccccc3-c3ccccc32)cc1	89.1µM	–	–	–	–
COc1ccc(/C(O)=C2/C(=O)C(=O)N(c3ncccn3)C2c2ccc(C(C)(C)C)cc2)cc1 (stereo unspecified)	·	·	?	·	–
CCOc1cc(C(Nc2cc(C)ccn2)c2ccc3cccnc3c2O)ccc1OC (stereo unspecified)	18µM	14µM	3.2µM	·	10µM
CNc1ccc(Oc2nc([N+](=O)[O-])nn2C)cc1	–	–	50µM	–	–
COc1ccc(-c2nc(C)c(CCNS(=O)(=O)c3cc(C)c(C)cc3C)s2)cc1	–	–	–	·	–
COc1ccc(C2C(C(=O)Nc3ccccc3)=C(C)Nc3c(C(=O)Nc4ccccc4)cnn32)cc1 (stereo unspecified)	–	–	–	·	–
SMILES	JMJD2A Tudor inh	HP1b binding inh	G9a inh	L3MBTL1 block	BAZ2B inh
CN(C)CC1CC/C(=C\c2ccc(O)cc2)C1=O (stereo unspecified)	89µM	?	·	·	·
O=C(O)c1ccccc1NS(=O)(=O)c1ccc(N/N=C/c2cccc(O)c2O)c([N+](=O)[O-])c1	20µM	?	·	·	·
Cn1c(C(=O)N2CCN(c3ccccc3)CC2)cc2cc(Cl)ccc21	–	–	·	–	?
CCCC(=O)NC(c1ccc2c(c1)OCO2)c1cc(Cl)c2cccnc2c1O (stereo unspecified)	–	–	–	–	–
CN(O)/C=C/C(=O)c1ccc(Br)cc1	50µM	–	20µM	–	–
CCC(=O)NC1Cc2ccccc2C(c2ccccc2)C1 (stereo unspecified)	·	·	–	·	·
Cc1ccc(-c2noc(CNC(=O)c3ccc(Br)o3)n2)cc1	–	–	–	·	–
CC(C)(C)c1ccccc1NC(=O)CSc1nc(-c2cccs2)cc(C(F)(F)F)n1	–	–	–	·	–
COc1ccc(-c2nnc(SCC(=O)Nc3ccc(C(C)=O)cc3)nc2-c2ccc(OC)cc2)cc1	–	–	–	·	–
CCCOc1ccc(C2C(C(=O)c3ccco3)=C(O)C(=O)N2CCN2CCOCC2)cc1OC (stereo unspecified)	·	·	?	–	–
CCCCCCCCCC[N+](C)(C)CC/C=C1/c2ccccc2Sc2ccc(Cl)cc21	–	–	?	·	–
CC1(C)Cc2cccc(OCC(O)CNCc3ccccn3)c2O1 (stereo unspecified)	89.1µM	–	?	–	?
N#Cc1c(C(F)(F)F)cc(-c2ccc(Cl)c(Cl)c2)nc1SCCN1CCOCC1	–	–	56.2µM	–	–
c1ccc(CN(CCN(Cc2ccccn2)Cc2ccccn2)Cc2ccccn2)nc1	·	·	–	·	·
CCCCNc1c([N+](=O)[O-])cc(C(=O)O)cc1[N+](=O)[O-]	–	–	–	–	–
O=C(Nc1ccc(Cl)cc1)N1CCN(c2ccccc2)CC1	–[11.4 µM]	–	–	–	–
COC(=O)C1=C[C@@H](C(=O)OC)C2C3=C(C(=O)[C@]2(C)NC(=O)c2ccccc2)[C@H](C)n2c(=O)n(C)c(=O)n2[C@@H]3C1 (stereo partly specified)	–	–	·	·	·
Cc1ccc(C(=O)O)cc1NC(=S)NC(=O)c1ccc(-c2ccc(Cl)cc2)o1	–[11.4 µM]	–	35.5µM	·	?
CC(C)C[C@@H](CNCC(=O)[C@H](Cc1ccccc1)NC(=O)c1[nH]cnc1C(=O)N[C@H](CN)CC(C)C)NC(=O)c1nc[nH]c1C(=O)N[C@@H](CC(=O)O)C(=O)O	28µM	–	·	·	·
COc1ccc(OC)c(NC(=O)N2c3ccccc3Sc3ccccc32)c1	?	–	?	·	?
CNC(=O)/C(C#N)=c1\s/c(=C/C(=O)OC)c(=O)n1-c1ccccc1	–	–	–[0.501 µM]	–	–
Cc1ccc2cccc(S(=O)(=O)Nc3ccc4c(c3)OCO4)c2n1	?	–	?	–[11.4 µM]	50µM
N#C/C(=C\c1cc(O)c(O)c(O)c1)C(N)=O	3.5µM	?	·	–	–
COC(=O)c1nc(N2CCN(S(=O)(=O)c3ccc(C)cc3)CC2)c2ccccc2n1	–	–	·	·	·
Cc1ccc(/C=C/C(=O)N2CCN(S(=O)(=O)c3ccc(C)c(C)c3)CC2)o1	45µM	?	2.8µM	–	?
CCOC(=O)C1CCN(CC(C)(C)NS(=O)(=O)c2ccc(Cl)cc2)CC1	3.2µM	79µM	11µM	·	50µM
COc1cccc(OC)c1C(=O)Nc1ccc(S(=O)(=O)Nc2nccc(C)n2)cc1	–	–	–	·	–

Assay outcomes deposited in PubChem BioAssay by National Center for Advancing Translational Sciences (NCATS).
